This passage reports growth inhibition results from PubChem BioAssay (NCI).

Compounds without any hit were thinned out: in the full panel of roughly 79,000, 15% have a hit. Unmarked numbers belong to inactive results. The source made the active and inactive calls. Cut-off read from the data, not from the text of the source: active = growth inhibition above about 70%; inactive = the rest.

Experiment [1] is described as follows: NCI Yeast Anticancer Drug Screen. Data for the rad50 strain (AID 155).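 Note: 0% = growth of vehicle-only cultures of the same strain.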 The settings on record: S. cerevisiae rad50 strain growth inhibition; at 50.0 µM; hits give high values. Put shortly: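 Relative growth inhibition (compound vs vehicle) was measured in yeast with a defined repair-gene alteration.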
A short description of experiment [2]: NCI Yeast Anticancer Drug Screen. Data for the sgs1 mgt1 strain (AID 161).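 Note: 0% = growth of cultures given vehicle only.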 The settings on record: S. cerevisiae sgs1 mgt1 strain, at 50.0 µM, hits give high values. Put shortly: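 Genetically altered yeast, compound exposure, growth inhibition relative to vehicle.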
A short description of experiment [3]: NCI Yeast Anticancer Drug Screen. Data for the cln2 rad14 strain (AID 165).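 Note: 0% = growth equal to vehicle treated cultures.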 The conditions noted are these: S. cerevisiae cln2 rad14 strain, at 50.0 µM, hits give high values. In short, it runs like this:
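Compounds are applied to the cln2 rad14 yeast strain, and growth is then compared with that of vehicle-treated cultures to give inhibition.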

Experiment [4] can be described thus: NCI Yeast Anticancer Drug Screen. Data for the bub3 strain (AID 167). The settings on record: S. cerevisiae bub3 mutant strain, at 50.0 µM, hits give high values. Put shortly: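 Screening used yeast with an engineered genetic alteration affecting cell cycle control. Compound-exposed cultures were compared with vehicle cultures, and reduced growth was taken as inhibition.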

The nature of experiment [5]: NCI Yeast Anticancer Drug Screen. Data for the mlh1 rad18 strain (AID 175). The conditions noted are these: S. cerevisiae mlh1 rad18 strain growth inhibition; at 50.0 µM; hits give high values. Put shortly:
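Read-out is yeast growth inhibition, calculated against vehicle-only controls. The compound was applied to a strain engineered with DNA damage repair alterations.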

Regarding `NNC(=O)/C(NC(=O)c1ccccc1)=C(\N)c1cccc([N+](=O)[O-])c1`, the growth inhibition is -34.4% in experiment [1]; 11.7% in experiment [2]; 3.25% in experiment [3]; -13.1% in experiment [4]; 0.9% in experiment [5].
The matching figures for `Cc1[nH]c(=O)nc2nc3ccc(Cl)cc3c(NCCNCCO)c12`: -37.5%, 24.1%, 3.5%, -0.9% and -43.6%.
As for `COc1cc2c(c(OC)c1OC)-c1ccc(OC)c(=O)cc1C(NC(=O)COc1ccccc1)CC2` (stereo not given), the growth inhibition was 16.5% in experiment [1]; 15.2% in experiment [2]; 11.2% in experiment [3]; 6.95% in experiment [4]; 14.6% in experiment [5].
For `CSc1ncc2c(C#N)c3ccccn3c(=O)c2n1` the same measures were 6.65%, 11.2%, -1.5%, 14.4% and -17.5%.
For `C/C(CCn1[nH]c(=O)ccc1=O)=N\O`, the growth inhibition in experiment [1] is -6.55%; in experiment [2], -5.8%; in experiment [3], -12.1%; in experiment [4], -24.6%; in experiment [5] it was -11.3%.
For `O=C1CN(c2ccccc2)C(=O)CN1/N=C/c1ccc[nH]1` the same measures were -27.4%, -4.9%, -21.4%, -7.7% and -13.4%.
Consider `Cc1ccc(SS(=O)(=O)c2ccc([N+](=O)[O-])cc2)cc1`, for which the growth inhibition in experiment [1] was 13.9%; in experiment [2], 9.3%; in experiment [3] it was -29.4%; in experiment [4] it was -5.45%; in experiment [5], 16.6%.
As to `O=CCS`, the growth inhibition in experiment [1] was -0.2%; in experiment [2], -5.6%; in experiment [3], -38%; in experiment [4] it was -31.2%; in experiment [5] it was 7.15%.
For `Cc1cccc(CCSCCc2cccc(C)[n+]2[O-])[n+]1[O-]` the same measures were 19.8%, -1.1%, 17.4%, 0.8% and 1.8%.
For `N#CC(c1cc2c(cc1Br)OCO2)N1CCOCC1` (stereo not given) the same measures were 17.5%, 10.9%, 8.25%, 46% and -11.8%.
For `CCN(CC)c1ccc(N=C2C=CC(=O)C(C)=C2)c(C)c1` the same measures were -3.05%, -0.9%, -23.4%, 11.8% and 3.05%.
As for `CCOC(=O)/C=C\[C@H]1OC(C)(C)O[C@H]1[C@H](O)[C@H]1COC(C)(C)O1`, the growth inhibition in experiment [1] is -22.3%; in experiment [2], -15.4%; in experiment [3], 38%; in experiment [4], -11.8%; in experiment [5], -9.6%.
For `O=C(Nc1ccccc1)OC1C(OC(=O)c2ccccc2)OC(COC(=O)c2ccccc2)C1OC(=O)c1ccccc1` (stereo not given) the same measures were -0.5%, 0.25%, -0.85%, -9.1% and -10.5%.
For `CCCCn1cnc2c(N)ncnc21` the same measures were -0.05%, -5.45%, -18.1%, 1.45% and -15.5%.
The matching figures for `O=C(Cc1n[nH]c(=S)nc1CC(=O)c1cccnc1)c1cccnc1`: 7.8%, 16.1%, -1%, 26.8% and 2.7%.
As to `CC(C)CC(NC(=O)CCCCCl)C(=O)O` (stereo not given), the growth inhibition in experiment [1] is -1.85%; in experiment [2], 0.25%; in experiment [3] it was 2.75%; in experiment [4], -3.4%; in experiment [5] it was 6.05%.
Take `CCOC(=O)c1nnc2cc(-c3ccccc3)nn2c1C`: the growth inhibition in experiment [1] is 6.65%; in experiment [2] it was 18.1%; in experiment [3] it was 25.4%; in experiment [4], 41.4%; in experiment [5], 28.6%.
For `O=C(Nc1ccc(Cl)cc1[N+](=O)[O-])Oc1ccc(-c2ccccc2)cc1` the same measures were 23.4%, 48.1%, 8.3%, 78.8% (active) and 66%.
Regarding `Cc1ccc(N=Nc2c(O)c(C(=O)O)cc3ccccc23)c(S(=O)(=O)O)c1`, the growth inhibition is 12.3% in experiment [1]; -7.5% in experiment [2]; -45.2% in experiment [3]; 5.9% in experiment [4]; 26.4% in experiment [5].
With `COc1ccc(/C=C/C(=O)c2ccccc2)cc1`, the growth inhibition is 25.7% in experiment [1]; -12.6% in experiment [2]; 2.25% in experiment [3]; -28.9% in experiment [4]; 4.9% in experiment [5].
As for `CCOc1cc2c(cc1OC)c[n+](C)c1c3cc(OC)c(OC)cc3ccc21`, the growth inhibition was 22.5% in experiment [1]; 15% in experiment [2]; -2.1% in experiment [3]; -6.05% in experiment [4]; 14.6% in experiment [5].
On to `CC(C)CCNCC(C)(C)OC(=O)c1ccc([N+](=O)[O-])cc1`, for which the growth inhibition in experiment [1] was 34.6%; in experiment [2], 51.9%; in experiment [3], 31.3%; in experiment [4], 30.4%; in experiment [5], 33.2%.
With `CC1(C)CN(CCO)C(C)(C)CN1CCO`, the growth inhibition in experiment [1] was 13.4%; in experiment [2], 7.2%; in experiment [3] it was 12.4%; in experiment [4] it was -27.7%; in experiment [5], -10.1%.
With `O=C(O)C1(c2ccccc2)CC1`, the growth inhibition was 8.5% in experiment [1]; 13.1% in experiment [2]; 2.45% in experiment [3]; 15.9% in experiment [4]; 7.85% in experiment [5].
With `Cc1cccc(N=N/C(=N\NC(=O)c2cc(Cl)ccc2O)c2ccc(N(CCC#N)CCC#N)cc2C)c1`, the growth inhibition in experiment [1] was 13.7%; in experiment [2], 19.7%; in experiment [3] it was 1.8%; in experiment [4], 13.8%; in experiment [5], -79.6%.
Turning to `OCCN(CCO)c1cc(/C=C/c2c3ccccc3cc3ccccc23)nc2ccccc12`, the growth inhibition is 94.2% (active) in experiment [1]; 96.1% (active) in experiment [2]; 94.8% (active) in experiment [3]; 96.5% (active) in experiment [4]; 95.7% (active) in experiment [5].
